Reference: PubChem BioAssay (NCI)
Values joined by “and” are separate entries in the source; they are usually repeats but may differ in a detail not shown here. Identical values can stand only once. Compounds without any hit were thinned out: in the full panel of roughly 83,000, 20% have a hit.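 In brief: 96-well plates, 48 h treatment, single concentration, percent growth endpoint.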 Active and inactive are the calls of the source. Rule for the calls: active = growth percent below 10; inactive = the rest.

Legend:
Assay in all cases: NCI-60 one-dose screen, 48 h (100 = growth as untreated, 0 = no growth, -100 = all killed)
Settings in all cases: 10 µM unless noted
NCI/ADR-RES ovarian = test system: NCI/ADR-RES ovarian
T-47D breast = test system: T-47D breast
BT-549 breast = test system: BT-549 breast
MDA-MB-435 melanoma = test system: MDA-MB-435 melanoma
SW-620 colon = test system: SW-620 colon
MCF7 breast = test system: MCF7 breast
HCT-116 colon = test system: HCT-116 colon
HCC-2998 colon = test system: HCC-2998 colon
KM12 colon = test system: KM12 colon

Measured: growth

C[C@]12CCc3nc(-c4ccc(O)c(O)c4)sc3C1=CC[C@@H]1[C@@H]2CC[C@]2(C)C(=O)CC[C@@H]12
inactive: NCI/ADR-RES ovarian 73.7% | T-47D breast 69% | BT-549 breast 58.1% | MDA-MB-435 melanoma 71.3% | SW-620 colon 55.4% | MCF7 breast 48.4% | HCT-116 colon 26% | HCC-2998 colon 99.2% | KM12 colon 90.8%

C[C@]12CC[C@H](O)C[C@@H]1CC[C@@H]1[C@@H]2CC[C@]2(C)OC(=O)CC[C@@H]12
inactive: NCI/ADR-RES ovarian 101% | T-47D breast 63.6% | BT-549 breast 88.2% | MDA-MB-435 melanoma 102% | SW-620 colon 115% | MCF7 breast 96.8% | HCT-116 colon 88.6% | HCC-2998 colon 102% | KM12 colon 92.5%

CC[C@H](C)[C@H]1O[C@]2(C=C[C@@H]1C)C[C@@H]1C[C@@H](C/C=C(\C)[C@@H](O[C@H]3C[C@H](OC)[C@@H](O[C@H]4C[C@H](OC)[C@@H](NC)[C@H](C)O4)[C@H](C)O3)[C@@H](C)/C=C/C=C3\CO[C@@H]4[C@H](O)C(C)=C[C@@H](C(=O)O1)[C@]34O)O2
active: NCI/ADR-RES ovarian 0.588% | T-47D breast -27.6% | BT-549 breast 3.48% | MDA-MB-435 melanoma -83.4% | SW-620 colon -68.1% | MCF7 breast -85% | HCT-116 colon -79% | HCC-2998 colon -83.9% | KM12 colon -70.6%

ClC1OC(Cl)(Cl)C(Cl)(Cl)OC1(Cl)Cl (stereo not drawn)
inactive: NCI/ADR-RES ovarian 102% | T-47D breast 91.4% | BT-549 breast 84.4% | MDA-MB-435 melanoma 101% | SW-620 colon 115% | MCF7 breast 76.9% | HCT-116 colon 89.4% | HCC-2998 colon 112% | KM12 colon 104%

O=C(O)C1C(C(=O)O)C2(Cl)C(Cl)=C(Cl)C1(Cl)C2(Cl)Cl (stereo not drawn)
inactive: NCI/ADR-RES ovarian 111% and 106% | T-47D breast 98.7% | BT-549 breast 104% and 107% | MDA-MB-435 melanoma 100% and 106% | SW-620 colon 98.5% and 101% | MCF7 breast 104% and 96.8% | HCT-116 colon 101% and 107% | HCC-2998 colon 102% | KM12 colon 100% and 105%

CC1(C)S[C@H]2CC[C@H]3OC(=O)[C@@H]1N23
inactive: NCI/ADR-RES ovarian 93.8% | T-47D breast 104% | BT-549 breast 85.3% | MDA-MB-435 melanoma 93.3% | SW-620 colon 113% | MCF7 breast 103% | HCT-116 colon 103% | HCC-2998 colon 97.7% | KM12 colon 111%

NC(=O)Oc1cc(OC(N)=O)cc(N(CCCl)CCCl)c1
inactive: NCI/ADR-RES ovarian 54.9% | T-47D breast 53.6% | BT-549 breast 68.2% | MDA-MB-435 melanoma 65.2% | SW-620 colon 60.8% | MCF7 breast 31.8% | HCT-116 colon 61.9% | HCC-2998 colon 103% | KM12 colon 82.3%

C[C@]12CC[C@H]3[C@@H](CC=C4c5nc(-c6ccc(Br)cc6)sc5CC[C@@]43C)[C@@H]1CC[C@@H]2O
inactive: NCI/ADR-RES ovarian 99.5% | T-47D breast 92.6% | BT-549 breast 82.8% | MDA-MB-435 melanoma 96.1% | SW-620 colon 108% | MCF7 breast 87.2% | HCT-116 colon 84.9% | HCC-2998 colon 110% | KM12 colon 102%

Cc1ccc(N2CCN(CCC#N)CC2)cc1
inactive: NCI/ADR-RES ovarian 98.8% | T-47D breast 90.9% | BT-549 breast 79% | MDA-MB-435 melanoma 101% | SW-620 colon 90.3% | MCF7 breast 73.8% | HCT-116 colon 95.7% | HCC-2998 colon 88% | KM12 colon 90%

CC1=C([Te]c2ccccc2)C(=O)c2ccccc2C1=O
active: NCI/ADR-RES ovarian -23.1% | T-47D breast -51.9% | BT-549 breast -30.7% | MDA-MB-435 melanoma -3.36% | SW-620 colon -88.2% | MCF7 breast -77.3% | HCT-116 colon -40.5% | HCC-2998 colon -66.4% | KM12 colon -60.7%

CC/C(Cc1ccccc1)=C(\c1ccc(OCCN2CCCC2)cc1)c1ccc(OC(=O)NCc2ccccc2)cc1
inactive: NCI/ADR-RES ovarian 88.1% | T-47D breast 21.2% | BT-549 breast 77.9% | MDA-MB-435 melanoma 53.6% | HCC-2998 colon 83.1% | KM12 colon 45.7%
active: SW-620 colon -44.1% | MCF7 breast -11.1% | HCT-116 colon -34.2%

CN(C)C(=S)SSC(=S)N(C)C
inactive: NCI/ADR-RES ovarian 110% and 113% | T-47D breast 85.8% and 95.4% | BT-549 breast 101% and 111% | MDA-MB-435 melanoma 97.3% | SW-620 colon 69.2% and 98% | MCF7 breast 70.9% | HCT-116 colon 99% | HCC-2998 colon 109% | KM12 colon 81.8% and 95.8%
